Our source for the composite z-score and z-score values is PubChem BioAssay.

Active and inactive are the calls of the source.

The subject of test [1] is Plasmodium falciparum Sir2 (PF13_0152, Sir2A). Briefly: Plasmodium falciparum Sir2A binding compounds – biochemical, small-molecule microarray, 635 nm fluorescence, primary screen (AID 1098).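 Also: score merges spot fluorescence intensity with its signal-to-noise ratio.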 The conditions noted are these: fluorescence 635 nm, higher = more signal.
Test [2] is described as follows: probe aDKK1 binding to arrayed compounds – biochemical, biotinylated probe, 635/667 nm fluorescence, primary screen (AID 1099).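 Also: score merges 667nm spot fluorescence with signal to noise across triplicate slides.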 The conditions noted are these: small-molecule microarray, higher = more signal.
The nature of test [3]: probe aCHRDL2 binding to arrayed compounds – biochemical, biotinylated probe, 635/667 nm fluorescence, primary screen (AID 1100). To be noted: small-molecule microarray, higher = more signal.
The nature of test [4]: change in splice reporter luminescence, either direction, cell-based, HEK293, spliceosome inhibition project, primary screen (AID 1101).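 Also: HEK293 cells carrying a splicing-competent luciferase reporter gene; test concentration not given here.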 To be noted: HEK293 splicing luciferase reporter, 24 h, higher = more signal, called active from +8 up or from −8 down. In general terms: In a reporter assay the amount or activity of a reporter protein is the signal.
In test [5] the target is Fibroblast growth factor 10 (Homo sapiens) (UniProt O15520). The test can be described thus: compounds binding fibroblast growth factor 10 – biochemical, small-molecule microarray, 635 nm fluorescence, primary screen (AID 1102). To be noted: FGF10 binding, fluorescence 635 nm, higher = more signal.
For test [6], the system named is glycogen synthase kinase-3 (GSK3A per assay name; protocol says GSK3B). Briefly: compounds binding glycogen synthase kinase-3 – biochemical, small-molecule microarray, 635 nm fluorescence, GSK3A, primary screen (AID 1103). Also: the record names both GSK3A and GSK3B. The conditions noted are these: fluorescence 635 nm, higher = more signal.
The target in test [7] is Epidermal growth factor receptor (Homo sapiens) (UniProt P00533). The test can be described thus: compounds binding epidermal growth factor receptor – biochemical, small-molecule microarray, 635 nm fluorescence, primary screen (AID 1104).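 Also: score merges 667 nm emission intensity with spot signal to noise over triplicate slides.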 To be noted: EGFR binding, higher = more signal.
In test [8] the target is Follistatin-related protein 3 (Homo sapiens) (UniProt O95633). Briefly: compounds binding follistatin-related protein 3 – biochemical, small-molecule microarray, 635 nm fluorescence, primary screen (AID 1105).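 Also: score merges emission near 667 nm and signal to noise per printed spot across three slides.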 To be noted: FSTL3 binding, higher = more signal.
In test [9] the target is Dickkopf-related protein 1 (Homo sapiens) (UniProt O94907). Briefly: small molecules binding DKK1 protein – biochemical, small-molecule microarray, 635 nm fluorescence scan, primary screen (AID 1106).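 Also: score merges emission near 667 nm with signal to noise over three replicate slides.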 To be noted: higher = more signal.
The test system of test [10] is Inhibin beta A chain (activin A). The test can be described thus: small molecules binding activin A – biochemical, small-molecule microarray, 635 nm fluorescence scan, primary screen (AID 1107).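 Also: mouse activin A protein probed at 4.33 µg/mL on printed slides; score merges bound-protein fluorescence near 667 nm with spot signal-to-noise.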 To be noted: INHBA, higher = more signal.
The subject of test [11] is Human papillomavirus type 1a protein E7 (residues 44-93). Briefly: small molecules binding HPV E7 44-93 – biochemical, small-molecule microarray, residues 44-93, 635 nm fluorescence, primary screen (AID 1108).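 Also: E7 fragment applied at 1 µg/mL in TBST for 1 h at 4 C; score combines spot fluorescence with its signal to noise ratio.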 To be noted: fluorescence 635 nm, higher = more signal.
Test [12] in a line: hepatitis C replication reporter changes, two-sided – Huh7 cells, luciferase reporter, HCV replication inhibitor project, primary screen (AID 1109).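 Also: huh7 hepatoma cells harbouring a luciferase neomycin HCV replicon reporter; luciferase luminescence as measure of HCV replicon replication; test concentration not given here.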 To be noted: Huh7 HCV replicon luciferase reporter, 48 h; higher = more signal.
Test [13] has as its target Left-right determination factor 2 (Homo sapiens) (UniProt O00292). The test can be described thus: small molecules binding LEFTY2 protein – biochemical, small-molecule microarray, 635 nm fluorescence scan, primary screen (AID 1110). To be noted: higher = more signal.
The target of test [14] is Calmodulin-1 (Homo sapiens) (UniProt P0DP23). Briefly: small molecules binding calmodulin-1 with EGTA – biochemical, small-molecule microarray, Cy5-labelled CALM1, profiling panel (AID 1111).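 Also: labelled calmodulin applied in Tris saline Tween buffer holding calcium plus EGTA and DTT.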 To be noted: Cy5-CALM1 binding fluorescence, higher = more signal.
Test [15] has the same target. Briefly: small molecules binding Ca-loaded calmodulin-1 – biochemical, small-molecule microarray, Cy5-labelled CALM1, plus calcium, artefact control for SMM control-protein annotation, profiling panel (AID 1112).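 Also: score merges spot fluorescence with signal to noise from triplicate slides.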 The conditions noted are these: Cy5-CALM1 binding fluorescence, higher = more signal.
Test [16] can be described thus: probe aWnt5a binding to arrayed compounds – biochemical, biotinylated probe, 635/667 nm fluorescence, primary screen (AID 1113).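 Also: score merges 667 nm fluorescence intensity with signal-to-noise per printed feature.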 To be noted: small-molecule microarray, higher = more signal.
The nature of test [17]: probe aShh binding to arrayed compounds – biochemical, biotinylated probe, 635/667 nm fluorescence, primary screen (AID 1114).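 Also: probe is biotin-labelled aShh protein from a stem cell growth factor screen; measures binding of labelled protein to compounds printed on the slide; score merges feature fluorescence at 667 nm with signal-to-noise.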 To be noted: small-molecule microarray, higher = more signal.
A short description of test [18]: probe aNog binding to arrayed compounds – biochemical, biotinylated probe, 635/667 nm fluorescence, primary screen (AID 1115).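 Also: probe is biotinylated aNog protein used at 0.15 µg/mL for 1 h at 4 C; z-score combines 667 nm fluorescence of each spot with its signal to noise.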 To be noted: small-molecule microarray, higher = more signal.
Test [19] has as its target Torsin-1A-interacting protein 1 (Homo sapiens) (UniProt Q5JTV8). The test can be described thus: compound microarray binding of lysate hLAP1 – cell lysate, small-molecule microarray, COS7 lysate, 635/667 nm fluorescence, primary screen (AID 1116). To be noted: 635 nm fluorescence, higher = more signal.
The target in test [20] is Alpha-bungarotoxin (Bungarus multicinctus) (UniProt P60615). Briefly: compounds binding labelled alpha-BTX control protein – biochemical, small-molecule microarray, Alexa647 label, 635/667 nm fluorescence, artefact control for SMM control protein annotation, profiling panel (AID 1117). To be noted: alpha-BTX-A647 binding fluorescence, higher = more signal.
Chain of Alpha-bungarotoxin (Bungarus multicinctus) (P60615 whole entry, looked up): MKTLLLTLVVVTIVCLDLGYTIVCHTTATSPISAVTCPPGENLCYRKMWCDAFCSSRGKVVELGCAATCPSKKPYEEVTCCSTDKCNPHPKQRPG

Chain of Follistatin-related protein 3 (Homo sapiens) (O95633 whole entry, looked up): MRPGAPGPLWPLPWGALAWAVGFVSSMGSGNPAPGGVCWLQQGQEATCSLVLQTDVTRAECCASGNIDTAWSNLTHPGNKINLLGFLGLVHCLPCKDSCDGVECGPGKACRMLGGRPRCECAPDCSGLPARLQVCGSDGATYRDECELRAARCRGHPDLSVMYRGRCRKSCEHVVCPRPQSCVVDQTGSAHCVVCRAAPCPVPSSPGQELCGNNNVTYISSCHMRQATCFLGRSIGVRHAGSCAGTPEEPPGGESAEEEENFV
Chain of Fibroblast growth factor 10 (Homo sapiens) (O15520 whole entry, looked up): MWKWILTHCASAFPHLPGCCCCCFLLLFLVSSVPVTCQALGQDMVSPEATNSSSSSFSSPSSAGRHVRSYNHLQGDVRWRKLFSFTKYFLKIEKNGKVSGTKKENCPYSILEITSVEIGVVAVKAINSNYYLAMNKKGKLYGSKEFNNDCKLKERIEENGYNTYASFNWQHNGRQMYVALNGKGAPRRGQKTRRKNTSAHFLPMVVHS
Chain of Epidermal growth factor receptor (Homo sapiens) (P00533 whole entry, looked up): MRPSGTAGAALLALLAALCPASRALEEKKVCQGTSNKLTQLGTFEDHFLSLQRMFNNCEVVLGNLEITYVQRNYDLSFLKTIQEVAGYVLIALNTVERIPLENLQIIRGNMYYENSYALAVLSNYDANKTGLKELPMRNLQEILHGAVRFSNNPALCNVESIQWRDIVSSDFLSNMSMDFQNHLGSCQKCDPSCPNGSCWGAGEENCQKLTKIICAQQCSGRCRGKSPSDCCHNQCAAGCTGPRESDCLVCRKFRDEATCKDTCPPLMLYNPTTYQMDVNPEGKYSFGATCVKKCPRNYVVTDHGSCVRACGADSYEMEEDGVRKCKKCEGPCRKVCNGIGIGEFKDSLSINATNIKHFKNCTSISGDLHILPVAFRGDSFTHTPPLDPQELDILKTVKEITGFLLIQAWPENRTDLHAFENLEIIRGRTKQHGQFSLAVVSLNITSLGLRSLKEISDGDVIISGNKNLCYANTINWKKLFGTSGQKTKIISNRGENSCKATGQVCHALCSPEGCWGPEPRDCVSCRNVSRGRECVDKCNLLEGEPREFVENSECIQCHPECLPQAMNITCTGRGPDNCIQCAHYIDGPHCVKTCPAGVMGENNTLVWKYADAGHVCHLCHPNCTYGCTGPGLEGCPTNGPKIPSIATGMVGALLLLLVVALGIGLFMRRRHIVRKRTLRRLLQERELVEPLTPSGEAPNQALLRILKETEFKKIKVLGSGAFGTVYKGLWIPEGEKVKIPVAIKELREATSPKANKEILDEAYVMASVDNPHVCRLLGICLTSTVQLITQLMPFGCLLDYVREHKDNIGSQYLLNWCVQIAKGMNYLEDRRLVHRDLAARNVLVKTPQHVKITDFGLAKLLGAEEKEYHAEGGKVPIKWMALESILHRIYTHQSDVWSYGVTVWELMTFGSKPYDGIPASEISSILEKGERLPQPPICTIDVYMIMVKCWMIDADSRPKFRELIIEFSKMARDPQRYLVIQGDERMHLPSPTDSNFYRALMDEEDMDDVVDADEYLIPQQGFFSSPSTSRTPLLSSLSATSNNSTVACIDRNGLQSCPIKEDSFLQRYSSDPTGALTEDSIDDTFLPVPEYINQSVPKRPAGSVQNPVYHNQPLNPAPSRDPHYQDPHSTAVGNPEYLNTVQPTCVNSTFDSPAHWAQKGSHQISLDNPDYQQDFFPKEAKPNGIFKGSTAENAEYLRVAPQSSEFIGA
Chain of Left-right determination factor 2 (Homo sapiens) (O00292 whole entry, looked up): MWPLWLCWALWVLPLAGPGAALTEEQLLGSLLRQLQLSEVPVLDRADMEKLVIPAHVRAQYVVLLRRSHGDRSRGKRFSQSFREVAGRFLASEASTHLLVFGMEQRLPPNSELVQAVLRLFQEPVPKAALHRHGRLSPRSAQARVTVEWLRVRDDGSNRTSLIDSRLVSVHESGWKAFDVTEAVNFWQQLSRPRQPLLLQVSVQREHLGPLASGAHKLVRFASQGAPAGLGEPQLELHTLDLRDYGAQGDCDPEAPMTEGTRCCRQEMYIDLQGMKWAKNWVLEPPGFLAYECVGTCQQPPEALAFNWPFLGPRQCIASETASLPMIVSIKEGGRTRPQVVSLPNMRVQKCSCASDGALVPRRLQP
Chain of Torsin-1A-interacting protein 1 (Homo sapiens) (Q5JTV8 whole entry, looked up): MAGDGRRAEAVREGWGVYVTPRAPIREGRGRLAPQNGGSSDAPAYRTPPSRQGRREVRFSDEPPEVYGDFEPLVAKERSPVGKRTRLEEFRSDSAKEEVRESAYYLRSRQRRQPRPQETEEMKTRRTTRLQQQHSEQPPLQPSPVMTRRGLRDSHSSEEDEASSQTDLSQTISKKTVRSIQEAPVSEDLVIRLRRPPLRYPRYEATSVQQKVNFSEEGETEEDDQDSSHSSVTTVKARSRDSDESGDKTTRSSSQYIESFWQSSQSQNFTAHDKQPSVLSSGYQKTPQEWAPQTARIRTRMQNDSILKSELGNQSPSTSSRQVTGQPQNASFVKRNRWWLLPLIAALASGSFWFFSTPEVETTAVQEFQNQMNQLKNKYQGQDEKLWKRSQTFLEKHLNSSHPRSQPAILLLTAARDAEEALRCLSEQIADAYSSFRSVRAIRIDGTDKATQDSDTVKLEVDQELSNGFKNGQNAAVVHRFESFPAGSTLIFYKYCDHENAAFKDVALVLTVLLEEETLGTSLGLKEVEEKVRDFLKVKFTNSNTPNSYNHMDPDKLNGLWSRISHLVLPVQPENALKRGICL
Chain of Dickkopf-related protein 1 (Homo sapiens) (O94907 whole entry, looked up): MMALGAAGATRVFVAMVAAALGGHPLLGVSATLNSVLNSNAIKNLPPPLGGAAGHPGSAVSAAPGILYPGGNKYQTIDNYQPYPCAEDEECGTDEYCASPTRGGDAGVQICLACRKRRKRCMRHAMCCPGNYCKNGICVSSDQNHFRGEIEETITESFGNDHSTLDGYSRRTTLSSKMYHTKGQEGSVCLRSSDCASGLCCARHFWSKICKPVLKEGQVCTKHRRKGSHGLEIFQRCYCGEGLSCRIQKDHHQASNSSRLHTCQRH

On to `O=C1N(CCS(=O)(=O)c2ccccc2)Cc2ccccc2[C@@H]2OC(c3ccc(OCCCO)cc3)=N[C@]12CCS(=O)(=O)c1ccccc1`, for which the composite z-score in test [1] amounted to 1.14; in [2] it was 0.846; in test [3] it was 0.788; in test [5] it was 1.46; in test [6] it was 1.32; in test [7], 0.89. Moreover, the composite z-score in test [8] was found to be 1.48; in [9], 1.46; in test [10], 1.22; in [11], 1.48; in test [13] it was 1.14; in test [14], 1.23. In addition, the composite z-score in [15] was -0.104; in test [16], 0.104; in test [17], 0.0898; in test [18] it was 0.445; in test [19], 1.72; in test [20], 0.821. Besides, the z-score is -0.42 (inactive) in test [4] and -0.0756 in test [12].

Consider `COC(=O)c1c2oc(c1C(=O)OC)C(=O)N1CCC[C@H]1Cn1nncc1CN(Cc1ccccc1)C(=O)N[C@H](CO)CC2`, for which the composite z-score in [1] was 0.614; in [2] it was -0.304; in test [3] it was -0.0048; in [5], 0.627; in test [6], -0.103; in test [7], 0.327. The composite z-score in test [8] was -0.0361; in test [9] it was -0.113; in test [10], 0.309; in test [11], 0.289; in test [13] it was 0.239; in [14], 0.724. The composite z-score in test [15] is 0.169; in test [16], -0.0738; in test [17] it was -0.221; in test [18] it was -0.296; in test [19], -0.285; in [20], -0.524. Moreover, the z-score in test [4] was 0.733 (inactive); in test [12] it was 0.253.

On to `CN(C)C(=O)[C@@]1(CCC(=O)OC(C)(C)C)N=C(c2ccc(OCCCO)cc2)O[C@H]1c1ccccc1CN=[N+]=[N-]`, for which the composite z-score in test [1] was 1.6; in [2], 0.473; in test [3] it was 0.724; in [5], 0.965; in test [6], -0.416; in test [7] it was -0.341. Further, the composite z-score in test [8] was 0.442; in [9], -0.695; in test [10] it was -0.0415; in test [11], 1.5; in test [13] it was -0.9; in [14], 1.18. For the same compound, the composite z-score is 0.0572 in test [15]; 0.0044 in [16]; 0.579 in test [17]; 1.32 in test [18]; 2.74 in test [19]; 0.548 in test [20]. In addition, the z-score in test [4] is 0.277 (inactive); in [12], -1.61.

Consider `C=C(/C(=C/C[C@@H](OC(C)=O)c1ccc(OCCO)cc1)c1cc(C(=O)OC)ccc1OC)C(C)C`, for which the composite z-score was 1.28 in [1]; 0.0968 in test [2]; 0.0396 in test [3]; 1.08 in [5]; 0.263 in [6]; -0.461 in [7]. Moreover, the composite z-score was 0.231 in [8]; 0.328 in [9]; 0.59 in [10]; -0.544 in test [11]; 0.354 in [13]; 0.0164 in test [14]. Besides, the composite z-score in test [15] is -0.258; in [16], -0.181; in [17], -0.0769; in test [18] it was -0.237; in test [19], 0.651; in [20], 1.31. Further, the values for the z-score in test [4] and in [12] were 0.0641 (inactive) and -0.161, respectively.

As to `COCCCNC(=O)[C@@]1(Sc2ccc(C)cc2)CC(=O)N(C(C)C)[C@@H]1c1ccc(CO)cc1I`, the composite z-score in test [1] was 1.03; in test [2] it was -0.0358; in [3], 0.836; in test [5], -0.0668; in [6] it was -0.0859; in test [7], -0.839. For the same compound, the composite z-score in [8] was -0.665; in test [9] it was -1.12; in test [10] it was 0.978; in test [11], 1.27; in test [13], -0.327; in [14], -0.0081. The composite z-score was -0.0868 in [15]; -0.096 in test [16]; -0.291 in test [17]; -0.289 in test [18]; 0.722 in test [19]; 0.487 in test [20]. Moreover, the z-score was -2.25 (inactive) in [4] and -3.44 in test [12].

Consider `COc1ccc([Si](C)(C)[C@H]2[C@H](CCO)O[C@@]3(C(=O)N(Cc4ccccc4)c4ccc(N5C(=O)c6ccccc6Oc6ccccc65)cc43)[C@@H]2C)cc1`, for which the composite z-score is 0.365 in test [1]; -0.167 in [2]; -0.123 in [3]; 0.0351 in [5]; -0.512 in test [6]; -0.124 in [7]. In addition, the composite z-score was -0.734 in test [8]; 0.0449 in [9]; 0.201 in test [10]; 0.647 in test [11]; -0.358 in test [13]; 0.425 in [14]. Moreover, the composite z-score in test [15] turned out to be 0.773; in [16] it was 0.0431; in [17], 0.213; in test [18] it was 0.195; in test [19], 0.323; in test [20], 0.178. Besides, the z-score in [4] was -0.916 (inactive); in test [12] it was -4.49.
